Measurements taken from PubChem BioAssay (Tox21).
Records with an inconclusive call do not appear. Calls of active or inactive are those of the source. Calls come from the whole dose curve; as a rule, active = well fitted activation curve with a large enough effect in the repeat runs; inconclusive = weak or mixed curves; inactive = flat fitted curve, though single readings scatter.

molecular target: Nuclear receptor subfamily 1 group I member 2 (Homo sapiens) (UniProt O75469); assay: Human pregnane X receptor (PXR) activation by small molecules, qHTS assay (AID 1346985); details: DPX-2 HepG2 CYP3A4-luciferase, 24 h; series mostly up to 38.3 µM; activation: at the top concentration; note: nearly all actives have a fitted effect of over 40% in size
Text: National Center for Advancing Translational Sciences [NCATS]
NIH Chemical Genomics Center [NCGC]
U.S. Environmental Protection Agency [EPA]
National Institutes of Environmental Health Sciences [NIEHS]
National Toxicology Program [NTP]
The Pregnane X receptor (PXR), a ligand activated nuclear receptor plays a critical role in the regulation of genes involved in drug metabolism and transporters. Activation of PXR may be involved in the unwanted adverse drug-drug interactions. […] Therefore, identification of compounds with the potential for PXR activation can be of importance in improving the efficacy of drugs with less toxicity and avoiding drug-drug interactions.
DPX-2 (Puracyp, Inc.) cell lines, used for screening against human PXR activation has HepG2 cells co-transfected with a PXR response element and a luciferase construct containing CYP3A4 promoter. Increase in luciferase activity can be used to identify the compounds that activate the PXR pathway.
DPX-2 cells were dispensed at 2,000 cells per well in 5uL of assay medium into white, solid-bottom 1536-well plates using a Multidrop Combi dispenser (Thermo Scientific). The assay plates were incubated at 37C for 5hr before transferring 23nL of test compounds dissolved in DMSO and positive control via Pintool station (Wako). The assay plates were incubated at 37C for 24hr. Then 5ul One-Glo assay reagent (Promega) was added to each plate by a Flying Reagent Dispenser (FRD, Aurora Discovery) and following 30 min incubation at room temperature, luciferase activity was quantified on a ViewLux plate reader (Perkin Elmer).
% is set by controls: 0 for no effect and ±100 for the full control effect; potency is the fitted concentration of half-maximal effect.

SMILES | activation | Potency
CO[C@H]1C=CO[C@@]2(C)Oc3c(C)c(O)c4c(O)c(cc(O)c4c3C2=O)NC(=O)/C(C)=C\C=C/[C@H](C)[C@H](O)[C@@H](C)[C@@H](O)[C@@H](C)[C@H](OC(C)=O)[C@@H]1C | 12.7% (inactive) | –
CCN(CC)CCCN(c1ccccc1)C1Cc2ccccc2C1 | – | 5.01 µM (active)
O=C1OC(OC(=O)c2cccnc2Nc2cccc(C(F)(F)F)c2)c2ccccc21 (configuration not stated) | 3.15% (inactive) | –
CNC(=O)c1cc(Oc2ccc(NC(=O)Nc3ccc(Cl)c(C(F)(F)F)c3)cc2)ccn1 | -9.15% (inactive) | –
CC1=C(/C=C/C(C)=C/C=C/C(C)=C/C(=O)Nc2ccc(O)cc2)C(C)(C)CCC1 | 13.6% (inactive) | –
N[C@@H](CSSC[C@H](N)C(=O)O)C(=O)O | 2.14% (inactive) | –
CCCSS/C(CCO)=C(\C)N(C=O)Cc1cnc(C)nc1N | 8.57% (inactive) | –
CCN(CC)CCSC(=O)C(c1ccccc1)c1ccccc1 | – | inactive
C/C=C/C=N/NC(=O)c1ccncc1 | -6.22% (inactive) | –
C=C(c1ccc(C(=O)O)cc1)c1cc2c(cc1C)C(C)(C)CCC2(C)C | 21.3% (inactive) | –
Nc1ncnc2c1ncn2[C@@H]1O[C@H](COP(=O)(O)O)[C@@H](O)[C@H]1O | 1.61% (inactive) | –
CCOC(=O)[C@@](C)(N)Cc1ccc(O)c(O)c1 | -7.37% [at 17.1 µM] (inactive) | –
CC(C)N=C(N)/N=C(\N)Nc1ccc(Cl)cc1 | 9.9% [at 17.1 µM] (inactive) | –
Cc1cccc(C)c1NC(=O)CN1CCN(CCCC(c2ccc(F)cc2)c2ccc(F)cc2)CC1 | 23.7% [at 17.1 µM] (inactive) | –
COc1ccccc1OCCNCC(O)COc1cccc2[nH]c3ccccc3c12 (configuration not stated) | – | 22.4 µM (active)
CCCCOc1ccc(C(=O)CCN2CCCCC2)cc1 | 11.7% [at 17.1 µM] (inactive) | –
CCCCCCCC/C=C\CCCCCCCC(=O)NCc1ccc(O)c(OC)c1 | 27.2% (inactive) | –
COCC(=O)O[C@]1(CCN(C)CCCc2nc3ccccc3[nH]2)CCc2cc(F)ccc2[C@@H]1C(C)C | -16.6% (inactive) | –
CCCN(CCc1cccs1)[C@H]1CCc2c(O)cccc2C1 | 10.4% (inactive) | –
O[C@@H](c1cc(C(F)(F)F)nc2c(C(F)(F)F)cccc12)[C@H]1CCCCN1 | -8.66% (inactive) | –
C[C@@]12C(=O)OC(=O)[C@]1(C)C1CCC2O1 | – | 0.794 µM (active)
CCCCN(CCCC)CCC(O)c1cc2c(Cl)cc(Cl)cc2c2cc(C(F)(F)F)ccc12 (configuration not stated) | -3.37% [at 17.1 µM] (inactive) | –
S=P(N1CC1)(N1CC1)N1CC1 | 0.642% (inactive) | –
CCCCCCCCCCCCCCNCCO | 18% (inactive) | –
CC(=O)Oc1ccc(C2(c3ccc(OC(C)=O)cc3)C(=O)Nc3ccccc32)cc1 | – | inactive
NC(=O)C(=O)N/N=C/c1ccc([N+](=O)[O-])o1 | 3.81% (inactive) | –
CN(Cc1cc(Br)cc(Br)c1N)C1CCCCC1 | – | 8.91 µM (active)
